This note sets out measurements from PubChem BioAssay (NCI).

About 83,000 compounds went through this panel and 20% of them were active in at least one assay; those are over-represented in the sample as a whole.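 A percent growth of 40 corresponds to 60% growth inhibition; 0 means no net growth; -100 means all cells died. Active threshold: below 10.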 Calls of active or inactive are those of the source.

For this test, the system named is HL-60(TB) leukemia. Nature of the test: NCI-60 one-dose screen, 48 h (100 = growth as untreated, 0 = no growth, -100 = all killed). The following applies: 10 µM unless noted.
For the compound `Cc1c(Cl)cccc1NC(=O)CCCl`, the growth is 73.6% (inactive).

With `CC(NNC(C)c1ccccc1)c1ccccc1` (stereo not given), the growth is 113% (inactive).

`O=C1CS/C(=N\Nc2cc(=O)[nH]c3ccccc23)N1c1ccccc1`: the growth was 96.2% (inactive).

Take `Cc1oc2ccc(O)c(CN3CCCCCC3)c2c1C(=O)Nc1ccc(C(F)(F)F)cc1`: the growth is 83% (inactive).

Turning to `COc1cc(OC)c(C(=O)/C=C/c2cccc(OC(C)=O)c2)cc1CC=C(C)C`, the growth is 8.14% (active).

Take `C#Cc1cc(C(=O)Nc2ccc(CN3CCN(C)CC3)c(C(F)(F)F)c2)ccc1C`: the growth is 77.8% (inactive).

As to `C[N+](C)(C/C=C/c1ccccc1)Cc1ccccc1`, the growth was 92.6% (inactive).

As to `O=C1COCCN1c1ccc(NCc2cn(Cc3ccc(F)cc3)c3ccccc23)cc1`, the growth is 86.9% (inactive).

On to `COc1ccc(CNC(=O)C(O)C(Cc2ccccc2)NC(=O)c2[nH]c3ccccc3c(=O)c2C)cc1OC` (stereo not given), for which the growth was 97.3% (inactive).

Regarding `CCOC(=O)C(CC(=O)O)=C(C(=O)OCC)C(=O)OCC`, the growth is 99.6% (inactive).

Regarding `C/C(=C\CCc1ccsc1)CC/C=C(\C)CCCN1CCN(CCO)CC1`, the growth is -38.3% (active).

Take `CCOc1ccc(-c2nc3ccc(-c4nc5ccc(N6CCN(C)CC6)cc5[nH]4)cc3[nH]2)cc1OCC`: the growth is 24.8% (inactive).

With `CN1CCN(Cc2ccc(NC(=O)c3cncc(C#Cc4ccc(N)nc4)c3)cc2C(F)(F)F)CC1`, the growth was -38.5% (active).

With `COc1ccc(C2c3ccc4ccccc4c3Oc3ncn(CCCn4ccnc4)c(=N)c32)cc1OC` (stereo not given), the growth was 40.7% (inactive).

`CC[C@@H](c1ccc2cc(OC)ccc2c1)C(C)(C)C(=O)F`: the growth is 104% (inactive).
